Measurements published in PubChem BioAssay AID588855 (National Center for Advancing Translational Sciences (NCATS), 2011).
Among all 410,000 compounds or so, about 5,000 (1.2%) were called active. Not shown: some 13% with an inconclusive outcome. Calls follow the shape of the dose curve; as a rule, active = well fitted inhibition curve with a large enough effect; inconclusive = small, poorly fitted or top-dose-only effect; inactive = no such curve, though single readings can be large or run the other way. The entries come from a sample that favours actives as a whole.

Assay: qHTS for Inhibitors of TGF-b; also: nearly all actives have a fitted effect of over 65% in size
Details: HepG2 CAGA-GFP TGF-b/SMAD3 reporter, GFP fluorescence, 18 h, TGF-beta stimulated, 500 pg/mL final; series mostly up to 46.1 µM
Method in brief: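 HEPG2 CAGA-GFP, 1000 cells/well; 2 h settle, 37 C; cpd via pin tool; TGF-b 500 pg/mL final; 18 h, 37 C; GFP imaging ex488/em500-530; %Activity normalised to -TGF-b and +DMSO controls; CRC fit, curve class.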
Potency is read from the fitted curve at half-maximal effect.

Potency, inactive:
O=C(NCc1cccs1)c1cc(-c2ccccn2)nc2ccc(Br)cc12
CCOC(=O)c1c(NC(=O)c2ccc(S(=O)(=O)N3CCCC(C)C3)cc2)sc2c1CCN(C(C)C)C2 (stereo not drawn)
Cc1ccc(-n2ncc3c(NCCCn4ccnc4)ncnc32)cc1Cl
COc1ccc(C2NC(=O)N(C)C3=C2C(=O)N(c2ccc(C(=O)O)cc2)C3)cc1 (stereo not drawn)
COc1ccc(CCNC(=O)c2ccc(CSCc3ccc(C)cc3)o2)cc1OC
CCCn1c(C(C)Nc2nc(-c3ccc(C)cc3)cs2)nc2cc(Cl)c(N3CCCCC3)cc21 (stereo not drawn)
N#Cc1ccccc1Cn1cnc2nc3c(cc2c1=O)CCCC3
COc1ccc(Br)cc1C1CC(=O)Nc2c1c(C)nn2-c1nc(C)cc(C)n1 (stereo not drawn)
COc1ccc(CCN2C(=O)C(C)=C(C)C2=O)cc1OC
CCOC(=O)c1c(S(=O)(=O)N2CCC(C(=O)NCc3ccccc3OC)CC2)c(C)n(C)c1C
COc1ccc(C(=O)COC(=O)c2ccc([N+](=O)[O-])s2)cc1OC
O=C(NCCCN1CCOCC1)c1cc(-c2ccccc2F)no1
CC(=O)Nc1ccc2nc(SCCOc3cc(C)cc(C)c3)sc2c1
O=C(C[C@H]1C[C@H](C(=O)N2CCOCC2)[C@@]2(CCC3CCCC3)c3[nH]c4ccc(Cl)cc4c3CCN2C1=O)NCc1ccco1
COc1ccccc1-c1cc(C(F)(F)F)nc(S(=O)(=O)CCCC(=O)Nc2cc(C)ccc2O)n1
COc1ccc(OC)c(-n2nnc3c(sc4nc(C)c(Br)c(C)c43)c2=O)c1
CCc1cccc(NC(=O)CSc2nccn2C)c1
Cc1ccccc1CCNC(=O)C1CCN(c2nc3ccccc3nc2C(F)(F)F)CC1
CCn1cc(C(=O)NCCc2ccccc2)c(=O)c2cc(S(=O)(=O)N3CCCCCC3)ccc21
COc1cccc(CN2CCC(C(=O)NC(c3ccc4c(c3)OCO4)c3ccccn3)CC2)c1 (stereo not drawn)
Cc1cccc(NC(=O)C2CCN(C(=O)NC3CCCCC3)CC2)c1
CC(C)CC(=O)Nc1nnc(S(=O)(=O)N(C)c2ccc(Cl)cc2)s1
Cc1cc(C)cc(-n2c(SCC(=O)NCC3CCCO3)nc3c([nH]c4ccccc43)c2=O)c1 (stereo not drawn)
COc1ccc(S(=O)(=O)c2c(Nc3ccc(C)cc3)sc(C(=O)c3ccc(C)cc3)c2N)cc1
Cc1ccc2nc(-c3ccccc3)c(CC3CCCCC3)n2c1
Cc1ccc(S(=O)(=O)/N=S(\C)C(C)C)cc1 (stereo not drawn)
Cn1c(N)c(C(=O)COC(=O)/C=C/c2cccc(C(F)(F)F)c2)c(=O)n(C)c1=O
COc1ccc(N=C2SC(C(=O)Nc3ccc(F)cc3)CC(=O)N2C)cc1 (stereo not drawn)
CCc1cccc(CC)c1NC(=S)NCc1ccc2[nH]c(C)cc2c1
CCOc1ccc(CNC(=O)CCc2c(C)nn(-c3ccc(N4CCCCC4)nn3)c2C)cc1
Cc1c(C(=O)N(C)C)sc2c1c(=O)n(-c1ccc(F)cc1)c(=O)n2CC(=O)N(C)c1ccccc1
Cc1nnc(SCC(=O)NCc2ccccc2Cl)c2nn(-c3ccccc3)c(C)c12
CCOC(=O)c1ccc(NC(=O)CC2C(=O)N(c3ccccc3)C(=O)N2Cc2cccs2)cc1 (stereo not drawn)
CC(C)(C)c1ccc(C(CC(=O)O)NS(=O)(=O)Cc2ccccc2)cc1 (stereo not drawn)
CCN(CC)c1nc(C#N)nc(OC)n1
O=C1CC(c2ccc(F)cc2F)c2cc3c(cc2N1)OCO3 (stereo not drawn)
Cc1ccc(NC(=O)CN2C(=O)CC(C)Sc3ccccc32)c(C)c1 (stereo not drawn)
O=CNc1cc(-c2ccc(C(=O)N3CCOCC3)cc2)cn2c(-c3ccc(F)cc3)cnc12
C[N+]1(CC(=O)c2cccs2)CCOCC1
COc1ccc(CCNC(=O)c2cnc3sc(N4CCCCCC4)nn3c2=O)cc1OC
O=C(Nc1ccc2nc(SCCOc3ccccc3Cl)sc2c1)c1ccco1
CN(Cc1ccccc1)S(=O)(=O)c1nnc(NC(=O)c2ccccc2F)s1
O=C(NCc1ccc2c(c1)OCO2)C12CC3CC(CC(C3)C1)C2
O=C(Nc1ccc(Cl)cc1)c1cnn2c1NC(=C1CC1)C=C2C(F)F
Cc1ccc(C)c(N2CCN(c3ccc4cc(S(=O)(=O)N5CCC(C)CC5)ccc4n3)CC2)c1
Cc1noc(C)c1NC(=O)Nc1ccc2c(c1)C(=O)N([C@H](C)CO)C[C@H](C)[C@@H](CN(C)C(=O)Nc1ccccc1)O2
COc1ccc(-c2onc(C)c2C)cc1S(=O)(=O)NCc1cccs1
Cc1cc(=O)oc2cc(OCC(=O)N3CCN(c4ccc(F)cc4)CC3)c(Cl)cc12
O=C(Cc1coc2ccc3ccccc3c12)NCc1cccs1
C[C@H]1CN(c2ccc(Br)cc2)C(=O)[C@@H]1CC(=O)Nc1ccc(Br)cc1

Potency, active:
c1ccc2cc3c(NCCN4CCOCC4)ccnc3cc2c1 3.98 µM
C[C@@H](NC(=O)OC(C)(C)C)c1nnc(S(=O)(=O)Cc2ccccc2)o1 14.1 µM
O=S(=O)([N-]c1nc2ccccc2nc1-[n+]1ccc(Cc2ccccc2)cc1)c1ccc(Br)s1 2.82 µM
CCCCOc1ccc(CN2C(=O)C(=O)c3cc(Br)cc(C)c32)cc1OC 10 µM
CCOC(=O)C[C@H]1c2ccc(C(F)(F)F)cc2S(=O)(=O)N1c1ccccc1 14.1 µM
Cc1nc2cc(C(F)(F)F)ccc2n1CCNc1nc(-c2cc(Cl)c(N)c(Cl)c2)cs1 11.2 µM
C=COC(=O)N1CCN(/[N+]([O-])=N/Oc2ccc([N+](=O)[O-])cc2[N+](=O)[O-])CC1 10 µM
CCCOc1ccc(-c2cccc(NS(=O)(=O)c3ccccc3)c2)nn1 10 µM
Cc1nc(/N=C(\N)NC(=O)NC2CCCCC2)nc2ccccc12 12.6 µM
COC(=O)c1sc(-c2ccc(C(C)(C)C)cc2)cc1NC(=O)/C=C/C(=O)O 8.91 µM
CC1CC2=C(CC1/C=N/NC(N)=S)C(C)(C)CCC2 (stereo not drawn) 10 µM
O=C(Nc1ccc(Cl)cc1)Nc1nnc(/C=C/c2ccccc2)s1 7.08 µM
Cc1ccc(CN2CC(N3CCC(Cc4ccccc4)CC3)CS2(=O)=O)cc1 (stereo not drawn) 14.1 µM
